Source: PubChem BioAssay (NCATS)
Records with an inconclusive call do not appear. Activity calls are given as the source filed them. The call rests on the fitted dose curve; in most records, active means well fitted cell-killing curve with a large enough effect; inconclusive means small, poorly fitted or top-dose-only effect, or effect the other way; inactive means flat fitted curve, though single readings scatter.

Columns and labels:
Experiment in all cases: Primary qHTS to identify gynecologic anti-cancer compounds using libraries of approved drugs and bioactive compounds (AID 1345084); further: nearly all actives have a fitted effect of over 55% in size
C33A = conditions: Gynecologic cancer cell panel viability, ATPlite luminescence, 48 h; series mostly up to 57.5 µM
Summary of the method: (§1)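 Cells, 1,000 per well, plated 16 h, then exposed 48 h at 37 C to compounds. Viability by ATPlite luminescence after 15 min at room temperature.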

CASKI = conditions: Gynecologic cancer cell panel viability, ATPlite luminescence, 48 h; series mostly up to 57.5 µM
Summary of the method: as §1

Es-2 = conditions: Gynecologic cancer cell panel viability, ATPlite luminescence, 48 h; series mostly up to 57.5 µM
Summary of the method: as §1

HeLa = conditions: Gynecologic cancer cell panel viability, ATPlite luminescence, 48 h; series mostly up to 57.5 µM
Summary of the method: as §1

Hek293T = conditions: Gynecologic cancer cell panel viability, ATPlite luminescence, 48 h, control line for the selectivity index; series mostly up to 57.5 µM
Summary of the method: as §1

JEG-3 = conditions: Gynecologic cancer cell panel viability, ATPlite luminescence, 48 h; series mostly up to 57.5 µM
Summary of the method: as §1

OV90 = conditions: Gynecologic cancer cell panel viability, ATPlite luminescence, 48 h; series mostly up to 57.5 µM
Summary of the method: as §1

PA-1 = conditions: Gynecologic cancer cell panel viability, ATPlite luminescence, 48 h; series mostly up to 57.5 µM
Summary of the method: as §1

SKOV3 = conditions: Gynecologic cancer cell panel viability, ATPlite luminescence, 48 h; series mostly up to 57.5 µM
Summary of the method: as §1

Tov-21-G = conditions: Gynecologic cancer cell panel viability, ATPlite luminescence, 48 h; series mostly up to 57.5 µM
Summary of the method: as §1

Tov112D = conditions: Gynecologic cancer cell panel viability, ATPlite luminescence, 48 h; series mostly up to 57.5 µM
Summary of the method: as §1
On the % scale 0 is the no-effect control and ±100 the full control effect.

C/C=C/C1OC2=C(C(=O)OC2(C)O)C(O)C1O (stereo unspecified)
inactive: Potency (C33A) | outcome (CASKI) | Potency (Es-2) | Potency (HeLa) | Potency (Hek293T) | Potency (JEG-3) | Potency (OV90) | Potency (PA-1) | Potency (SKOV3) | Potency (Tov-21-G) | Potency (Tov112D)

Cc1ccccc1N1CCN(S(=O)(=O)C[C@]23CC[C@H](C[C@@H]2NC(=O)[C@@H](N)CCS(C)(=O)=O)C3(C)C)CC1
inactive: Potency (C33A) | outcome (CASKI) | Potency (Es-2) | Potency (HeLa) | Potency (Hek293T) | Potency (JEG-3) | Potency (OV90) | Potency (PA-1) | Potency (SKOV3) | Potency (Tov-21-G) | Potency (Tov112D)

C=CC(C)(O)CC/C=C(\C)C1CC=C(C)C(=O)O1 (stereo unspecified)
inactive: Potency (C33A) | outcome (CASKI) | Potency (Es-2) | Potency (HeLa) | Potency (Hek293T) | Potency (JEG-3) | Potency (OV90) | Potency (PA-1) | Potency (SKOV3) | Potency (Tov-21-G) | Potency (Tov112D)

CCCN1CCC[C@@H](c2cccc(S(C)(=O)=O)c2)C1
inactive: Potency (C33A) | outcome (CASKI) | Potency (Es-2) | Potency (HeLa) | Potency (Hek293T) | Potency (JEG-3) | Potency (OV90) | Potency (PA-1) | Potency (SKOV3) | Potency (Tov-21-G) | Potency (Tov112D)

O=C(CC1CC(c2ccc(F)cc2F)=NO1)N1CCOCC1 (stereo unspecified)
inactive: Potency (C33A) | outcome (CASKI) | Potency (Es-2) | Potency (HeLa) | Potency (Hek293T) | Potency (JEG-3) | Potency (OV90) | Potency (PA-1) | Potency (SKOV3) | Potency (Tov-21-G) | Potency (Tov112D)

C[C@@H]1O[C@@H](O[C@@H]2[C@@H](O)[C@H](O[C@@H]3[C@@H](O)[C@@H](O)[C@H](O[C@H]4[C@H](OC(=O)[C@]56CCC(C)(C)C[C@H]5C5=CCC7[C@@]8(C)C[C@H](O)[C@H](O[C@@H]9O[C@H](C(=O)O)[C@@H](O)[C@H](O)[C@H]9O)[C@@](C)(CO)C8[C@H](O)C[C@@]7(C)[C@]5(C)C[C@H]6O)O[C@@H](CO)[C@@H]4O)O[C@H]3C)OC[C@H]2O)[C@H](O)[C@H](O)[C@H]1O (stereo partly specified)
inactive: activity change, negative = cytotoxicity (C33A) 7.96% [at 6.55 µM] | activity change, negative = cytotoxicity (CASKI) 4.5% [at 6.55 µM] | activity change, negative = cytotoxicity (Es-2) 7.92% [at 6.55 µM] | activity change, negative = cytotoxicity (HeLa) 5.7% [at 6.55 µM] | activity change, negative = cytotoxicity (Hek293T) 11.5% [at 6.55 µM] | activity change, negative = cytotoxicity (JEG-3) 3.64% [at 6.55 µM] | activity change, negative = cytotoxicity (OV90) 0.206% [at 6.55 µM] | activity change, negative = cytotoxicity (PA-1) 24% [at 6.55 µM] | activity change, negative = cytotoxicity (SKOV3) -4.92% [at 6.55 µM] | activity change, negative = cytotoxicity (Tov-21-G) 2.22% [at 6.55 µM] | activity change, negative = cytotoxicity (Tov112D) 5.57% [at 6.55 µM]

CC(CCO)CCC1C2(C)CCCC(C)(C)C2CC[C@@]1(C)O (stereo partly specified)
inactive: Potency (C33A) | outcome (CASKI) | Potency (Es-2) | Potency (HeLa) | Potency (Hek293T) | Potency (JEG-3) | Potency (OV90) | Potency (PA-1) | Potency (SKOV3) | Potency (Tov-21-G) | Potency (Tov112D)

CC(=O)[C@@H]1C[C@H](C(C)(C)O[C@@H]2O[C@H](CO)[C@@H](O)[C@H](O)[C@H]2O)CC[C@@]2(CO)OC(=O)C[C@@H]12
inactive: Potency (C33A) | outcome (CASKI) | Potency (Es-2) | Potency (HeLa) | Potency (Hek293T) | Potency (JEG-3) | Potency (OV90) | Potency (PA-1) | Potency (SKOV3) | Potency (Tov-21-G) | Potency (Tov112D)

OC[C@H]1O[C@@H](OC[C@H]2O[C@@H](OCc3ccccc3)[C@H](O)[C@@H](O)[C@@H]2O)[C@H](O)[C@@H](O)[C@@H]1O
inactive: Potency (C33A) | outcome (CASKI) | Potency (Es-2) | Potency (HeLa) | Potency (Hek293T) | Potency (JEG-3) | Potency (OV90) | Potency (PA-1) | Potency (SKOV3) | Potency (Tov-21-G) | Potency (Tov112D)

CC(C)C1CCC(CO)=CC1/C=C(\CO)C(=O)OCC1(O)CCC(C(C)C)C2C=C(C(=O)O)COC(=O)C21 (stereo unspecified)
inactive: Potency (C33A) | outcome (CASKI) | Potency (Es-2) | Potency (HeLa) | Potency (Hek293T) | Potency (JEG-3) | Potency (OV90) | Potency (PA-1) | Potency (SKOV3) | Potency (Tov-21-G) | Potency (Tov112D)

CC1=C(C)C(=O)OC(C(C)C2C(O)CC3C4C5OC5C5(O)CC(OC6OC(CO)C(OC7OC(C)C(O)C(O)C7O)C(O)C6O)CC(O)C5(C)C4CCC32C)C1 (stereo unspecified)
inactive: Potency (C33A) | outcome (CASKI) | Potency (Es-2) | Potency (HeLa) | Potency (Hek293T) | Potency (JEG-3) | Potency (OV90) | Potency (PA-1) | Potency (SKOV3) | Potency (Tov-21-G) | Potency (Tov112D)

COC(=O)Cn1nc(-c2cccc(OC)c2)c2ccccc21
inactive: Potency (C33A) | outcome (CASKI) | Potency (Es-2) | Potency (HeLa) | Potency (Hek293T) | Potency (JEG-3) | Potency (OV90) | Potency (PA-1) | Potency (SKOV3) | Potency (Tov-21-G) | Potency (Tov112D)

O=S(=O)(O)c1ccc(Nc2ncnc3c2ncn3[C@@H]2O[C@H](CO)[C@@H](O)[C@H]2O)cc1
inactive: Potency (C33A) | outcome (CASKI) | Potency (Es-2) | Potency (HeLa) | Potency (Hek293T) | Potency (JEG-3) | Potency (OV90) | Potency (PA-1) | Potency (SKOV3) | Potency (Tov-21-G) | Potency (Tov112D)

COC(=O)/C=C/c1ccc(O[C@@H]2O[C@H](CO)[C@@H](O)[C@H](O)[C@H]2O)cc1
inactive: Potency (C33A) | outcome (CASKI) | Potency (Es-2) | Potency (HeLa) | Potency (Hek293T) | Potency (JEG-3) | Potency (OV90) | Potency (PA-1) | Potency (SKOV3) | Potency (Tov-21-G) | Potency (Tov112D)

CC1=CC(=O)C2C(C)(C)CCC[C@]2(C)[C@H]1CC[C@H](C)CC(=O)O (stereo partly specified)
inactive: Potency (C33A) | outcome (CASKI) | Potency (Es-2) | Potency (HeLa) | Potency (Hek293T) | Potency (JEG-3) | Potency (OV90) | Potency (PA-1) | Potency (SKOV3) | Potency (Tov-21-G) | Potency (Tov112D)

OC[C@H]1O[C@@H](OCCc2ccccc2)[C@H](O[C@@H]2OC[C@@H](O)[C@H](O)[C@H]2O)[C@@H](O)[C@@H]1O
inactive: Potency (C33A) | outcome (CASKI) | Potency (Es-2) | Potency (HeLa) | Potency (Hek293T) | Potency (JEG-3) | Potency (OV90) | Potency (PA-1) | Potency (SKOV3) | Potency (Tov-21-G) | Potency (Tov112D)

COC(=O)C(CC1(O)c2ccccc2N2C(=O)C(CC(C)C)NC21)n1cnc2ccccc2c1=O (stereo unspecified)
inactive: Potency (C33A) | outcome (CASKI) | Potency (Es-2) | Potency (HeLa) | Potency (Hek293T) | Potency (JEG-3) | Potency (OV90) | Potency (PA-1) | Potency (SKOV3) | Potency (Tov-21-G) | Potency (Tov112D)

CC(C)=C1C[C@@]2(C)C(=CC1=O)CC[C@@H](O)[C@@H]2C
inactive: Potency (C33A) | outcome (CASKI) | Potency (Es-2) | Potency (HeLa) | Potency (Hek293T) | Potency (JEG-3) | Potency (OV90) | Potency (PA-1) | Potency (SKOV3) | Potency (Tov-21-G) | Potency (Tov112D)

Cc1ccc([C@@H]2CC=C(C(=O)O)[C@H](c3ccc(C(C)(C)C)cc3)N2S(=O)(=O)c2ccc(C)cc2)cc1
inactive: Potency (C33A) | outcome (CASKI) | Potency (Es-2) | Potency (HeLa) | Potency (Hek293T) | Potency (JEG-3) | Potency (OV90) | Potency (PA-1) | Potency (SKOV3) | Potency (Tov-21-G) | Potency (Tov112D)

O=C(O)C1(c2ccc(-c3ccc(Cl)c(Cl)c3)c(F)c2)CC1
inactive: Potency (C33A) | outcome (CASKI) | Potency (Es-2) | Potency (HeLa) | Potency (Hek293T) | Potency (JEG-3) | Potency (OV90) | Potency (PA-1) | Potency (SKOV3) | Potency (Tov-21-G) | Potency (Tov112D)

CC1=C2C(=O)C=C(CO[C@@H]3O[C@H](CO)[C@@H](O)[C@H](O)[C@H]3O)[C@@H]2[C@H]2OC(=O)[C@H](C)[C@@H]2CC1
inactive: Potency (C33A) | outcome (CASKI) | Potency (Es-2) | Potency (HeLa) | Potency (Hek293T) | Potency (JEG-3) | Potency (OV90) | Potency (PA-1) | Potency (SKOV3) | Potency (Tov-21-G) | Potency (Tov112D)

C=C(C)[C@@H]1CC[C@]2(C)CC[C@]3(C)C(CCC4[C@@]5(C)CC[C@H](O)C(C)(C)C5CC[C@]43C)C12 (stereo partly specified)
inactive: Potency (C33A) | outcome (CASKI) | Potency (Es-2) | Potency (HeLa) | Potency (Hek293T) | Potency (JEG-3) | Potency (OV90) | Potency (PA-1) | Potency (SKOV3) | Potency (Tov-21-G) | Potency (Tov112D)

COc1cc(C2Oc3c(OC)cc(/C=C/C(=O)OC4CC(O)(C(=O)O)CC(O)C4O)cc3C2CO)ccc1O (stereo unspecified)
inactive: Potency (C33A) | outcome (CASKI) | Potency (Es-2) | Potency (HeLa) | Potency (Hek293T) | Potency (JEG-3) | Potency (OV90) | Potency (PA-1) | Potency (SKOV3) | Potency (Tov-21-G) | Potency (Tov112D)

C/C=C(\C)C(=O)OCC1OC(OC2OC(CO)C(O)C(O)C2O)C(O)C(O)C1O (stereo unspecified)
inactive: Potency (C33A) | outcome (CASKI) | Potency (Es-2) | Potency (HeLa) | Potency (Hek293T) | Potency (JEG-3) | Potency (OV90) | Potency (PA-1) | Potency (SKOV3) | Potency (Tov-21-G) | Potency (Tov112D)

O=C(O)c1cc(O[C@@H]2O[C@H](CO)[C@@H](O)[C@H](O)[C@H]2O)ccc1O
inactive: Potency (C33A) | outcome (CASKI) | Potency (Es-2) | Potency (HeLa) | Potency (Hek293T) | Potency (JEG-3) | Potency (OV90) | Potency (PA-1) | Potency (SKOV3) | Potency (Tov-21-G) | Potency (Tov112D)

CC(C)C1CCC(C(=O)N[C@@H](Cc2ccccc2)C(=O)O)CC1 (stereo partly specified)
inactive: Potency (C33A) | outcome (CASKI) | Potency (Es-2) | Potency (HeLa) | Potency (Hek293T) | Potency (JEG-3) | Potency (OV90) | Potency (PA-1) | Potency (SKOV3) | Potency (Tov-21-G) | Potency (Tov112D)
